Structures are written as SMILES. Potency and affinity values are given separately. Calls of active or inactive are those of the source.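 The calls were made as follows: active = cell toxicity seen as a signal drop, with half-maximal potency at most twice the top valid dose; inconclusive = flat curve with a partial drop, or a poor fit; inactive = the rest, including rises in signal.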

Experimental findings from PubChem BioAssay AID743441 (Broad Institute, 2014) are described below.

This assay in a line: ATP-based viability loss in HEK293T cells – cell-based, CellTiter-Glo luminescence, cherry-picked samples, set 4, cytotoxicity control, dose response (AID 743441). The conditions noted are these: 72 h; series mostly up to 26 µM. Background: In ATP-based viability assays light output follows the ATP content of the culture.
For the compound `CC(CNc1ccc(Cl)cc1)(CNc1ccc(Cl)cc1)[N+](=O)[O-]`, the compound was called inactive.
Under `Cc1ccc(S(=O)(=O)N2CC[C@H]3[C@H](CO)Nc4ccc(Br)cc4[C@H]32)cc1` stands “inactive”; under `Cc1[nH]c(=S)sc1Cc1ccc(Cl)c(Cl)c1`, “inactive”; under `O=C(O)c1cc([N+](=O)[O-])ccc1NCc1ccccc1`, “inactive”.
Under `Cc1noc(C)c1NC(=O)Nc1ccc2c(c1)C(=O)N([C@H](C)CO)C[C@@H](C)[C@@H](CN(C)C(=O)Nc1ccc3c(c1)OCO3)OCCCC[C@@H](C)O2` stands “inactive”.
Under `Cc1ccc(C)c(NC(=O)CSc2nc3nc(-c4cccs4)cc(C(F)(F)F)c3c(=O)[nH]2)c1` stands “inactive”.
On to `CCOC(=O)c1c(NC(=O)Cc2cccs2)sc(C)c1C`, for which the compound was classed as inactive.
Under `CC[C@H]1OC(=O)[C@H](C)[C@@H](O[C@H]2C[C@@](C)(OC)[C@@H](O)[C@H](C)O2)[C@H](C)[C@@H](O[C@@H]2O[C@H](C)C[C@H](N(C)C)[C@H]2O)[C@](C)(O)C[C@@H](C)[C@@H]2N[C@@H](COCCOC)O[C@H]([C@H]2C)[C@]1(C)O` stands “inactive”; under `COc1ccc2[nH]c3c(=O)n(CCCCC(=O)NCCC(C)C)c(=S)[nH]c3c2c1`, “inactive”; under `CC1(Cc2ccccc2C#N)C(=O)Nc2cc(-c3ccccc3Cl)ccc21` (centres undefined), “inactive”.
Consider `COc1cccc(C(=O)Nc2cc(C)nn2-c2ccccc2)c1OC`, for which the result was inactive.
`COC(=O)c1c(NC(=O)CCC(=O)O)sc(Cc2ccccc2)c1C`: the call was inactive.
As to `CSc1nc(N)nc(SC2C=CCCC2)c1C#N` (centres undefined), the outcome was inactive.
For the compound `Cc1cc(C)c(C#N)c(N2CCN(c3ccccc3)CC2)n1`, the outcome was inactive.
